Assay outcomes (PubChem BioAssay)
CHRM1 PAM = positive allosteric modulators of human M1 muscarinic receptor; P11229; CHO-K1 hM1, Fluo-8 calcium fluorescence, ACh EC20; 0% = ACh EC20, 100% = maximal ACh; activation, % at 3 µM; 360,000 compounds, 0.088% hits; AID 588819; in the data active means activation above about 19%, passing the limit was not always enough
Target sequence (P11229 whole entry, looked up): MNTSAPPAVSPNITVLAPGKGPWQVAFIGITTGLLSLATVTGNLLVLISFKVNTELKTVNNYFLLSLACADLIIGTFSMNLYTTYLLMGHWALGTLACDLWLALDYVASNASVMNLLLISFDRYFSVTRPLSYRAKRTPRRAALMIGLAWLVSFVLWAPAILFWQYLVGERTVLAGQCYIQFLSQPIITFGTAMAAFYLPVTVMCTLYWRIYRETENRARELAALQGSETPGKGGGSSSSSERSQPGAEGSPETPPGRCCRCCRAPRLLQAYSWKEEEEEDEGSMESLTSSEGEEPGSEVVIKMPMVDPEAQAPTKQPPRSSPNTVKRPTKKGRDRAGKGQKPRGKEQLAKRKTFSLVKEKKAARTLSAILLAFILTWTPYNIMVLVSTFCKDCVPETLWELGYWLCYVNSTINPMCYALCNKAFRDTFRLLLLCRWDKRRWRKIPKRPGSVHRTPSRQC
CHRM1 antagonist = antagonists of human M1 muscarinic receptor. CHO-K1 hM1, Fluo-8 calcium fluorescence, ACh EC80 antagonist. AID 588852. inhibition, % at 3 µM. 360,000 compounds, 1.3% hits;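 active means percent inhibition above its own plate's cutoff, namely the mean of that plate's compound wells plus 3 SD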;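 further: peak over basal fluorescence ratio during 140 s after agonist addition; 0% = ACh EC80 plus DMSO and 100% = DMSO alone without agonist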
CHO-K1 Ca antag = M1 antagonist counterscreen hit in parental CHO-K1 cells; ATP-induced calcium, Fluo-8 fluorescence; 360,000 compounds, 0.6% hits; inhibition, % at 3 µM;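 active means inhibition above a per-plate cutoff, the plate's mean sample inhibition plus 3 SD, cut at about 24% in these data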;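 further: 0% = DMSO plus EC80 ATP and 100% = DMSO alone without ATP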
CHRM1 agonist = human M1 muscarinic receptor agonism | AID 588814 | CHO-K1 hM1, Fluo-8 calcium fluorescence, agonist mode; 0% DMSO, 100% acetylcholine EC100 | 360,000 compounds, 0.33% hits | activation, % at 3 µM | P11229;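 active means activation above the run's mean compound activation plus 3 SD, cut at about 16% in these data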;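 further: peak over basal fluorescence ratio within a 140 s kinetic read after compound addition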
M1 ag parental = counter-screen for M1 agonists: effect in parental CHO-K1 cells; activation, % at 3 µM; Fluo-8 calcium fluorescence; scaled to maximal ATP response, vehicle zero; 360,000 compounds, 0.48% hits; in the data active means activation above about 15%;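 further: untransfected CHO-K1 host cells lacking M1 receptor as counterscreen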
CHO-K1 Ca PAM = nonselective activator or artifact in parental CHO-K1 calcium assay. ATP EC20, Fluo-8 calcium fluorescence; 0% at ATP EC20, 100% at ATP max. activation, % at 3 µM. 360,000 compounds, 0.02% hits. AID 602247;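 active means activation above the run cutoff, the mean activation of all test compounds plus 3 SD, cut at about 40% in these data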;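 further: peak over basal fluorescence ratio in a 140 s read after ATP addition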
Numbers without * were called inactive; . = not tested or not shown. This is a sample that favours compounds with a hit; in the whole collection about 2.3% have one here.

SMILES	CHRM1 PAM	CHRM1 antagonist	CHO-K1 Ca antag	CHRM1 agonist	M1 ag parental	CHO-K1 Ca PAM
COc1ccc(NC(=O)CNC(=O)C2CCCCC2)cc1OC	20	-20	-9	3	0	3
Cc1ccccc1C(=O)N1CCN(c2ccc(NC(=O)c3ccc4c(c3)OCCO4)cc2)CC1	-16	18	0	4	19*	-15
O=C(NN1C(=O)C2C3c4ccccc4C(c4ccccc43)[C@@H]2C1=O)c1ccccc1 (some centres not stated)	7	-5	-10	-9	0	16
CCC(C)NS(=O)(=O)c1ccc(S(=O)(=O)N2CCCC3(CCCCC3)C2)cc1 (configuration not stated)	-22	36*	11	-5	3	0
CCOc1ccc(N(CC(=O)N2CCN(c3ccc(F)cc3)CC2)S(=O)(=O)c2c(C)noc2C)cc1	4	6	-13	-2	2	3
CC(=O)Nc1ccc(NC(=O)C(C)OC(=O)CC2CCCC2)cc1 (configuration not stated)	15	-11	3	1	0	-1
Cc1ccc(CC(CC(=O)O)C(=O)NCC23CC4CC(CC(C4)C2)C3)cc1 (configuration not stated)	-5	3	4	-2	0	-6
CC1=NOC(=O)/C1=C\c1ccc(-c2ccc(Br)cc2)o1	-1	34*	11	5	7	8
CCCCCOc1ccc2oc(=O)c3c(c2c1)CCCN3C(=O)CN1CCCC(C(=O)OCC)C1 (configuration not stated)	-19	35*	7	-4	0	5
Cc1ccc(-n2ncc3c2CC(C)(C)CC3NC(=O)c2c(C)noc2C)cc1 (configuration not stated)	16	-21	1	-3	-1	-9
CCc1cccc2sc(N3CCN(C(=O)c4ccc([N+](=O)[O-])o4)CC3)nc12	-5	5	-8	-7	2	10
C=CC[n+]1ccc(/C=C2\C=Cc3cc(C)ccc3N2CC)c2ccccc21	-13	44*	49*	-3	7	-22
Cc1[nH]c2c(ccc3cccnc32)c1C	11	-7	11	-2	0	-13
O=C(Nc1ccc(N2CCCC2)cc1)c1cc(Cl)ccc1Cl	-26	36*	-3	-9	0	1
C=CCNC(=O)c1ccc(CN2CCC(Cc3ccccc3)CC2)cc1	-28	74*	-15	-9	1	23
CC1(c2nnnn2-c2ccc3c(c2)OCCO3)CCC(=O)N1CCOc1ccccc1 (configuration not stated)	.	.	-16	.	2	16
Cc1cc(OCC(=O)Nc2ccncc2)ccc1Cl	-11	28	35*	2	10	-19
CN1CCN(C2=CC3=CC(=C(C#N)C#N)CCC3CC2)CC1 (configuration not stated)	-28	103*	85*	896*	522*	-25
Cc1ccc(S(=O)(=O)N2[C@@H](c3ccc(C(C)(C)C)cc3)C(C(=O)O)=CC[C@H]2c2cccs2)cc1	10	-13	34*	-2	0	-12
COc1ccccc1NC(=O)c1cc(OC)c(OC)cc1[N+](=O)[O-]	9	0	10	-8	16*	1
S=C(NCC1CCCO1)Nc1cc(Cl)c(Cl)cc1Cl (configuration not stated)	-2	2	-17	-3	2	2
CC(C)Cn1c(N)c(C(=O)COC(=O)Cc2cccs2)c(=O)n(C)c1=O	-12	30*	12	3	13	-11
CC(=O)c1ccccc1OCCCCN1CCCCC1	-26	59*	-13	-9	2	25
O=C(CN1CCOCC1)N1CCOCC1	8	-4	-10	0	0	20
Nc1nc(N)c(N=O)c(Nc2ccc(Cl)c(Cl)c2)n1	.	.	-34	.	9	53*
SMILES	CHRM1 PAM	CHRM1 antagonist	CHO-K1 Ca antag	CHRM1 agonist	M1 ag parental	CHO-K1 Ca PAM
COc1ccccc1C1OCC(C)([N+](=O)[O-])CO1 (configuration not stated)	3	-6	-10	0	1	17
CCc1ccc(O)c(N=Cc2cccc(C)c2O)c1	5	-1	-14	-2	1	11
CN(C)/C=N/c1sc2c(c1C#N)CC(C)(C)NC2(C)C	23*	-17	-10	-3	0	6
CCCCCCNc1c([N+](=O)[O-])c(=O)sc2ccccc12	-19	42*	1	-2	8	-7
COc1ccc(OC)c(-c2nnc3n2N=C(c2ccc(OC(F)F)c(OCC4CC4)c2)CS3)c1	-30	40*	-14	-10	0	2
O=C(CSc1nc(=O)n(CCCN2CCOCC2)c2c1CCCC2)Nc1cccc([N+](=O)[O-])c1	-16	26	-1	-9	4	12
CSCCC(NC(=O)c1ccccc1Cl)C(=O)NCC1COc2ccccc2O1 (configuration not stated)	-13	31*	16	-2	0	-31
COc1cccc(Oc2coc3c(CN4CCOCC4)c(O)ccc3c2=O)c1	-4	21	28*	-6	0	-2
CC(C)C(NC(=O)OCc1ccccc1)C(=O)NC(Cc1ccc(O)cc1)C(=O)O (configuration not stated)	5	-9	-5	-3	1	-11
CCCCN(C(=O)c1ccncc1)c1c(N)n(CCC)c(=O)[nH]c1=O	21	-18	-3	2	0	-8
NNC(=O)c1ccc(CN2C(=O)c3cccc4cccc2c34)cc1	15	-12	-5	34*	1	14
O=C(Cc1ccc([N+](=O)[O-])cc1)Nc1cc(C(F)(F)F)cc(C(F)(F)F)c1	-13	29	29*	0	3	-21
OCCC1CN(Cc2c(F)cccc2Cl)CCN1C1CCCC1 (configuration not stated)	-25	57*	12	-8	2	4
CC(C)CC(=O)Nc1nnc(S(=O)(=O)N2CCc3ccccc32)s1	3	5	29*	0	0	-9
CC(OC(=O)C1=COCCO1)C(=O)Nc1ncc(Cl)cc1Cl (configuration not stated)	5	-7	3	-1	0	-13
Cc1ccc(C(C)C)cc1S(=O)(=O)NC1CC(C)(C)NC(C)(C)C1	14	-13	-6	-7	0	7
O=C(Oc1ccc(C(=S)N2CCOCC2)cc1)c1cccc([N+](=O)[O-])c1	-7	12	29*	-5	0	-26
Cc1sc2ccccc2[n+]1CC(=O)c1ccccc1	6	-8	-12	-1	1	18
CC(C)(C)C(=O)CSc1ccc(S(=O)(=O)N2CCN(Cc3ccccc3)CC2)cn1	0	-2	7	-2	0	17
